We go through eight compounds from PubChem BioAssay (Tox21).

Assay [1] in a line: Nuclear factor erythroid 2-related factor 2/antioxidant responsive element (Nrf2/ARE) small molecule agonists: qHTS cell viability counter screen in human keratinocytes (AID 1919968; active = well fitted curve in the direction sought with a large enough effect in the repeat runs; an effect the other way counts as inactive or inconclusive; note: nearly all actives have a fitted effect of over 55% in size; note: potency is the fitted concentration of half-maximal effect). In outline:
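In human HaCaT keratinocytes stably expressing an ARE-driven luciferase, compound exposure lasted 23 h at 37 C under 5% CO2. Viable cells are quantified with a protease-based fluorogenic reagent (CellTiter-Fluor) read 1 h after addition.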

Assay [2] deals with Gonadotropin-releasing hormone receptor (Homo sapiens) (UniProt P30968). In words: Human gonadotropin-releasing hormone receptor (GnRHR) small molecule agonists, calcium flux assay in GnRHR-HEK293 cells (AID 1920063). Note: nearly all actives have a fitted effect of over 35% in size. In outline:
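Intracellular calcium rise is the read-out: engineered human GnRHR HEK293 cells, dye-loaded, are exposed to DMSO-dissolved compounds and fluorescence at Ex/Em 480/540 is tracked for 3 min.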
(In general: A change in cytosolic calcium serves as a functional read-out for many receptors and channels.)

Assay [3] addresses KiSS-1 receptor (Homo sapiens) (UniProt Q969F8). In words: Human kisspeptin (KISS1R) small molecule agonists, calcium flux assay in KISS1R-HEK293 cells (AID 1920064; active = well fitted curve in the direction sought with a large enough effect in the repeat runs; an effect the other way counts as inactive or inconclusive). The procedure, abridged: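 Concentration-response testing used 15 concentrations in triplicate on human KISS1R-expressing HEK293 cells. Calcium-dependent fluorescence (Ex/Em 480/540) was followed kinetically for 3 min after compound transfer.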

The nature of assay [4]: p53 small molecule agonists, cell-based qHTS assay with rat liver microsomes (AID 1963578). The procedure, abridged: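 Read-out is beta-lactamase reporter fluorescence (LiveBLAzer, 2 h, room temperature, dark) in p53RE-bla cells treated 16 h at 37 C with compound, rat liver microsomes and NADPH, both 0.5 mg/mL final.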
Background: In qHTS, concentration-response curves come from the screen itself.

Assay [5] in a line: p53 small molecule agonists, cell-based qHTS assay with human liver microsomes: qHTS cell viability counter screen (AID 1963579). Note: nearly all actives have a fitted effect of over 45% in size. In outline:
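Cells carrying the p53 response-element beta-lactamase reporter are treated for 16 h at 37 C with test compounds in the presence of human liver microsomes and NADPH (both 0.5 mg/mL final); ATP-based CellTiter-Glo luminescence then reports viability.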

Assay [6] can be described thus: p53 small molecule agonists, cell-based qHTS assay with rat liver microsomes: qHTS cell viability counter screen (AID 1963580). Note: nearly all actives have a fitted effect of over 45% in size. The procedure, abridged:
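Luminescent ATP readout (CellTiter-Glo, 30 min at room temperature) reports viability of p53RE-bla HCT-116 cells after 16 h at 37 C with test compounds under metabolic activation by rat liver microsomes and NADPH at 0.5 mg/mL final each.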

Assay [7] can be described thus: p53 small molecule agonists, cell-based qHTS assay: qHTS cell viability counter screen (AID 1963581). Note: nearly all actives have a fitted effect of over 45% in size. Note: potency is the fitted concentration of half-maximal effect. The procedure, abridged:
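Luminescence from CellTiter-Glo, reflecting ATP content, serves as the cytotoxicity measure; it is taken after the 2 h reporter substrate step in HCT-116 p53RE-bla cells dosed for 16 h at 37 C.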

Assay [8] is described as follows: p53 small molecule agonists, cell-based qHTS assay (AID 1963582; active = well fitted activation curve with a large enough effect in the signal ratio in the repeat runs, not every such curve was filed as active; the % refers to the signal ratio). In outline: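 After plating, p53RE-bla cells sat 5 h in the incubator; compounds or DMSO vehicle were pinned in; a 16 h incubation at 37 C followed; FRET substrate was added and, 2 h later at RT, fluorescence was measured.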
In assay [9] the target is 5-hydroxytryptamine receptor 2A (Homo sapiens) (UniProt P28223). In words: 5-hydroxytryptamine receptor 2A (HTR2A) small molecule agonists, cell-based qHTS assay (AID 1963587). Note: nearly all actives have a fitted effect of over 30% in size. The procedure, abridged:
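HTR2A-CHO cells, plated 18 h at 37 C/5% CO2, dye-loaded 1 h at 37 C; compounds in DMSO added by pin tool (agonist mode). Intracellular calcium flux read as kinetic fluorescence on FDSS over 2 min at 1 s intervals.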

In assay [10] the target is Muscarinic acetylcholine receptor M1 (Homo sapiens) (UniProt P11229). Kind of assay: Cholinergic receptor muscarinic 1 (CHRM1) small molecule antagonists, cell-based qHTS assay (AID 1963588). Note: nearly all actives have a fitted effect of over 40% in size. In outline: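 Compounds were tested at 15 concentrations in three independent runs. Dye-loaded CHRM1-CHO cells were exposed 5 min at room temperature before stimulation by acetylcholine added at 50nM. Intracellular calcium was read kinetically on FDSS for 3 min.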

Assay [11] shares this target. In words: Cholinergic receptor muscarinic 1 (CHRM1) small molecule agonists, cell-based qHTS assay (AID 1963589). Note: nearly all actives have a fitted effect of over 35% in size. In outline: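 Fluorescent calcium dye reports M1 activation in stably transfected CHO cells. Compounds, 15 concentrations, added after 1 h dye loading at 37 C; kinetic reading at 1 sec intervals.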
Assay [12] is described as follows: cAMP Responsive Elements (CRE) small molecule agonists, cell-based qHTS assay (AID 1963590). The procedure, abridged:
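Compound exposure lasted 3 h at 37 C/5% CO2 in CRE-bla HEK 293T cells grown in assay medium with 10% dialyzed FBS and 25 mM HEPES. Reporter signal came from LiveBLAzer B/G FRET substrate, 2 h, room temperature.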

The nature of assay [13]: cAMP Responsive Elements (CRE) small molecule antagonists, cell-based qHTS assay (AID 1963591; active = well fitted inhibition curve with a large enough effect in the signal ratio in the repeat runs, not every such curve was filed as active; the % refers to the signal ratio; note: potency is the fitted concentration of half-maximal effect). In outline:
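Stimulation used NKH477 at a final 0.25 uM for 3 h in compound-treated CRE-bla HEK293T cells, seeded 18 h beforehand. Reporter activity was measured with LiveBLAzer B/G FRET substrate after 2 h at room temperature.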

For assay [14], the target named is D(2) dopamine receptor (Homo sapiens) (UniProt P14416). Kind of assay: Dopamine D2 receptor (DRD2) small molecule agonists, cell-based qHTS assay (AID 1963594). Note: nearly all actives have a fitted effect of over 35% in size. In outline:
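HEK293 cells stably expressing DRD2 were cultured 24 h at 37 C, then given Ro20-1724 (0.1 mM final) and compounds for 10 min at room temperature. NKH477 (200nM) was then added for 30 min. cAMP was read by HTRF.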

The target is the same in assay [15]. In words: Dopamine D2 receptor (DRD2) small molecule antagonists, cell-based qHTS assay (AID 1963595; active = well fitted inhibition curve with a large enough effect in the signal ratio in the repeat runs, with a control signal flat; the % refers to the signal ratio). The procedure, abridged:
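In this cell-based antagonist screen, compounds act for 10 min at room temperature before a 30 min challenge with 12 nM quinpirole and 200 nM NKH477. cAMP is quantified by HTRF competition in DRD2-HEK293 cells containing 0.1 mM Ro20-1724.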

Assay [16] in a line: G protein-coupled receptor (GPCR) small molecule agonists, calcium flux assay: HEK293 wild type cell line counter screen (AID 1920065). The procedure, abridged:
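Fluorescence intensity signals activation. After overnight (18 h) culture and a 1 h calcium dye load at 37 C, compounds are added by pin tool and the plate read at 480/540 nm for 3 min in 1 s steps.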

Assay [17] can be described thus: p53 small molecule agonists, cell-based qHTS assay with human liver microsomes (AID 1963577). In outline:
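Compounds act here after metabolic activation: human liver microsomes and NADPH, both at 0.5 mg/mL final, were co-added to p53RE-bla cells. Incubation ran 16 h at 37 C, followed by LiveBLAzer detection.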

The target in assay [18] is 5-hydroxytryptamine receptor 2A (Homo sapiens) (UniProt P28223). In words: 5-hydroxytryptamine receptor 2A (HTR2A) small molecule antagonists, cell-based qHTS assay (AID 1963586). Note: nearly all actives have a fitted effect of over 45% in size. In outline: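 CHO cells stably expressing human HTR2A were plated for 18 h at 37 C, then loaded with calcium dye for 1 h. Compounds were preincubated 5 min at room temperature before DOI (4 nM solution) was added. Kinetic fluorescence was read for 3 min.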

For assay [19], the target named is Beta-2 adrenergic receptor (Homo sapiens) (UniProt P07550). Kind of assay: Adrenergic beta2 receptor (ADRB2) small molecule antagonists, cell-based qHTS assay (AID 1963592). Note: series mostly up to about 92 µM; nearly all actives have a fitted effect of over 50% in size. In outline: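 Assay format: CHO-ADRB2 cells, 18-20hr seeding at 37C/5% CO2, then compound plus 1nM isoproterenol agonist mix for 0.5hr RT. Homogeneous time-resolved fluorescence cAMP detection after 1hr, expressed as 665/615 nm ratio.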

For assay [20] the target is unchanged. Kind of assay: Adrenergic beta2 receptor (ADRB2) small molecule agonists, cell-based qHTS assay (AID 1963593).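 Note: CHO cells stably overexpressing human ADRB2.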 In outline: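 CHO cells stably over-expressing ADRB2 were plated overnight at 37C, then dosed with compounds plus a stimulation mix containing 100uM IBMX and 25uM Ro-20-1724 for 0.5hr at room temperature. cAMP was measured by HTRF competition, 1hr.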

Records with an inconclusive call do not appear. The source holds several records for some structures; these can differ, active in one and inactive in another. Calls of active or inactive are those of the source. Unless noted, calls come from the whole dose curve.

Chain of Muscarinic acetylcholine receptor M1 (Homo sapiens) (P11229 whole entry, looked up): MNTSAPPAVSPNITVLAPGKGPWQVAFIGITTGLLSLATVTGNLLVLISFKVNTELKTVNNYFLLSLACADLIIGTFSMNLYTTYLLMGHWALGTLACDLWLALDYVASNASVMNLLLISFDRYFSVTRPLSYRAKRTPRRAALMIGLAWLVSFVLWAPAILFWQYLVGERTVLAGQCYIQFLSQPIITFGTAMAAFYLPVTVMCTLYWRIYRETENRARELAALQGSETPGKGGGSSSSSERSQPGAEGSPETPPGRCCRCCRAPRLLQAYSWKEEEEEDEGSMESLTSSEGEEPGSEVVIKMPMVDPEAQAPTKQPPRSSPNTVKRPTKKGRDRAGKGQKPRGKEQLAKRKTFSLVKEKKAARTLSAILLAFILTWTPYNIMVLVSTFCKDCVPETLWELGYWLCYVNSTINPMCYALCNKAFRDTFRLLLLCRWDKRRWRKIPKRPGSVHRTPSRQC
Chain of Beta-2 adrenergic receptor (Homo sapiens) (P07550 whole entry, looked up): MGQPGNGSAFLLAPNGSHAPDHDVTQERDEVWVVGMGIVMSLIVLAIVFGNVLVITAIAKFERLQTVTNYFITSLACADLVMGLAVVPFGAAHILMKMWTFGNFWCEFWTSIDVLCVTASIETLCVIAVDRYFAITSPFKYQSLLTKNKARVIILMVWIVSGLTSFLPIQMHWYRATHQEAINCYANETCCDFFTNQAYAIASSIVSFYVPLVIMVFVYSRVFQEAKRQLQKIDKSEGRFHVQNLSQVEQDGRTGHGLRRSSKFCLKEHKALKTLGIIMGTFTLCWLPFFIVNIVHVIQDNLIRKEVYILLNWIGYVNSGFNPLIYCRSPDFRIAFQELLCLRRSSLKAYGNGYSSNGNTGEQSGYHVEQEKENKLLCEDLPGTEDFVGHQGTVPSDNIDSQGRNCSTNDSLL
Chain of D(2) dopamine receptor (Homo sapiens) (P14416 whole entry, looked up): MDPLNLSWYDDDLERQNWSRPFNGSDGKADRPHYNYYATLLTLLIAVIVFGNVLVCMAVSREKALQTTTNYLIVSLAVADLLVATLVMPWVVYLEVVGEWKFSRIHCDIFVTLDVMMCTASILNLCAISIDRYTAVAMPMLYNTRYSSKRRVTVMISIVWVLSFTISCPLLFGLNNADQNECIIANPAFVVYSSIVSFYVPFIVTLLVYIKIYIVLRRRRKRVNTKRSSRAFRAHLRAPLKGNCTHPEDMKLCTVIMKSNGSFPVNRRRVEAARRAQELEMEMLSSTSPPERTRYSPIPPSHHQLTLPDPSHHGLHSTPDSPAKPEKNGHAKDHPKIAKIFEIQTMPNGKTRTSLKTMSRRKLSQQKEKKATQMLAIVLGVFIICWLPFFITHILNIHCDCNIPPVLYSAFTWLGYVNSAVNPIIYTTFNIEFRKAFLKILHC
Chain of Gonadotropin-releasing hormone receptor (Homo sapiens) (P30968 whole entry, looked up): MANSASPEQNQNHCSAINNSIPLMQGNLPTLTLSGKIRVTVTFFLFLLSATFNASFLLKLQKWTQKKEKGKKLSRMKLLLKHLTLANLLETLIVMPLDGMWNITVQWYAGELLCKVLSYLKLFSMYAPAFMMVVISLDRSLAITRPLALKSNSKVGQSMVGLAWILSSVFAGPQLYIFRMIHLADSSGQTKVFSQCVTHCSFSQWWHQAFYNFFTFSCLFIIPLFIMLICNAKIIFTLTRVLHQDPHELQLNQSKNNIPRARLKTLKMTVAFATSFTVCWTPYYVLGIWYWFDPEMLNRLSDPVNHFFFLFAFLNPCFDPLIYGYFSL
Chain of 5-hydroxytryptamine receptor 2A (Homo sapiens) (P28223 whole entry, looked up): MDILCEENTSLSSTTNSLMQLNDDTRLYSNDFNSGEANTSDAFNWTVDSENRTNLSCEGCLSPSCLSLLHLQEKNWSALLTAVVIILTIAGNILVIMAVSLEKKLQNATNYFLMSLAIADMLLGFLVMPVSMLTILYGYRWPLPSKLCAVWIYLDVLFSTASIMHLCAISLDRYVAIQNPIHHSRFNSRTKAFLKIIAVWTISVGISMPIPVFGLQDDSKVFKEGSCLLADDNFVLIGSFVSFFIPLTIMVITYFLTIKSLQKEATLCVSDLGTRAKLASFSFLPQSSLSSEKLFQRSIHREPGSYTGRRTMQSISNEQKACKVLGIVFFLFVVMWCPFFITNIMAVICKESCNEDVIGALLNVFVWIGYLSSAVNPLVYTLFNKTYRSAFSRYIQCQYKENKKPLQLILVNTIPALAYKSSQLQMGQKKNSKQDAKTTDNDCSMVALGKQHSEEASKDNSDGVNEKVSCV
Chain of KiSS-1 receptor (Homo sapiens) (Q969F8 whole entry, looked up): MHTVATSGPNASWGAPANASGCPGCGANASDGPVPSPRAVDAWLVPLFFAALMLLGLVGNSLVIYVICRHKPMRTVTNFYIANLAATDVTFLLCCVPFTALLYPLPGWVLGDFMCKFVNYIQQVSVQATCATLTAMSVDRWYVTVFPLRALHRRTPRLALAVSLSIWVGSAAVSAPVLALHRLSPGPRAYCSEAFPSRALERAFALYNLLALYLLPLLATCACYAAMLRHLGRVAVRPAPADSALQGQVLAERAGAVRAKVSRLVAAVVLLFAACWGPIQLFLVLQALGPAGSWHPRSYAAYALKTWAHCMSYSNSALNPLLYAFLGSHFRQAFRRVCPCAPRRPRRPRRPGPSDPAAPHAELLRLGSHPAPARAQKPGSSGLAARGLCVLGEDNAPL

Regarding `CC(C)N(C)C`, the Potency result in assay [1], in [2], in [3], in assay [4], in assay [5] and in assay [6] was “inactive” each time. Further, the Potency entry in [7], in assay [8], in [9], in assay [10], in [11] and in [12] was “inactive” each time. Besides, the Potency entry in assay [13], in assay [14] and in assay [15] was “inactive” each time.

`O=C(Oc1cccc2cccnc12)c1ccccc1`: the Potency in assay [1] was 2.98 µM (active); in [13], 23.7 µM (active). The Potency result in [2], in assay [16], in assay [17], in assay [4], in [5] and in [6] was “inactive” throughout. Also, the Potency result in assay [8], in assay [18], in assay [9], in assay [10], in assay [11] and in assay [12] was “inactive” in each case. Also, the Potency result in assay [19] and in assay [15] was “inactive” throughout.

In the case of `Clc1cc(Cl)c2c(c1)N=C1CCCCCN1C2`, the Potency result in [1], in [2], in [16], in assay [17], in assay [4] and in [6] was “inactive” in each case. The Potency entry in [9], in assay [11], in [19], in assay [20] and in [14] was “inactive” throughout.

`CCCC/C=C/CCCCO`: the Potency result in assay [1], in assay [2], in assay [16], in assay [17], in assay [4] and in assay [5] was “inactive” in each case. The Potency entry in [8], in [18], in assay [9], in assay [10], in assay [11] and in assay [12] was “inactive” throughout. The Potency entry in assay [19], in [20] and in assay [15] was “inactive” throughout.

As for `CC(C)(C)c1cc(CO)cc(C(C)(C)C)c1O`, the Potency entry in assay [1], in assay [2], in assay [16], in assay [4], in assay [5] and in [18] was “inactive” throughout. In addition, the Potency entry in [9], in assay [11], in assay [12], in [19], in assay [14] and in [15] was “inactive” throughout.

Consider `C/C(CC(C)C)=N\O`, for which the Potency entry in assay [1], in [3], in assay [16], in [17], in assay [4] and in assay [5] was “inactive” throughout. Besides, the Potency result in assay [6], in assay [7], in assay [8], in [18], in assay [9] and in assay [10] was “inactive” throughout. In addition, the Potency entry in assay [11], in [12], in assay [13], in assay [19], in [14] and in assay [15] was “inactive” each time.

`CCCCOCCOCCOCc1cc2c(cc1CCC)OCO2`: the Potency result in assay [1], in [2], in assay [16], in assay [5], in assay [6] and in assay [18] was “inactive” each time. Besides, the Potency result in [9], in assay [10], in assay [11], in assay [12], in assay [19] and in [20] was “inactive” each time. Besides, the Potency entry in assay [14] and in assay [15] was “inactive” each time. In assay [7], the Potency is 41.3 µM (active) and inactive.

As for `O=C1Nc2ccc([N+](=O)[O-])cc2C1=O`, the Potency result in [1], in assay [2], in [16], in assay [17], in assay [4] and in assay [5] was “inactive” in each case. Also, the Potency result in assay [6], in assay [7], in assay [8], in assay [18], in [9] and in assay [10] was “inactive” in each case. Further, the Potency entry in [11], in [13] and in [14] was “inactive” each time.
